Experimental data: the supplement of paper PMC10849652
Of roughly 8,800 targets only a part is listed; those with a hit were picked by preference. About 0.5% of all pairs of compound and target were hits. A number with no mark means an inactive call.

Compound: C1=CC2=C(C=CC(=C2)/C=C\3/C(=O)NC(=NCC4=CC=CS4)S3)N=C1
Test: log2 fold change, soluble protein after heating vs DMSO (PISA); higher = thermal stabilisation; K562 lysate, 10 uM; active = over 0.2 and 3.5 SD of the protein, either way, in both replicates (recomputed)
In short: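 Thermal stability, expressed as log-two fold change relative to solvent controls, is given from duplicates. Crude K562 extract in PBS pH 7.4 with 1 mM MgCl2, at 1 mg/mL protein, was treated with 10 μM compound for 30 min and heated in aliquots for 3 min across 48°C-58°C. After pooling, adjustment to 0.5% NP-40 at 4°C and centrifugation at 21,000xg for 90 min, supernatant protein was measured by TMTpro 16plex LC-MS/MS with channel sums equalised.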

Sequence of UniProt Q9H7E2 (Q9H7E2 whole entry, looked up): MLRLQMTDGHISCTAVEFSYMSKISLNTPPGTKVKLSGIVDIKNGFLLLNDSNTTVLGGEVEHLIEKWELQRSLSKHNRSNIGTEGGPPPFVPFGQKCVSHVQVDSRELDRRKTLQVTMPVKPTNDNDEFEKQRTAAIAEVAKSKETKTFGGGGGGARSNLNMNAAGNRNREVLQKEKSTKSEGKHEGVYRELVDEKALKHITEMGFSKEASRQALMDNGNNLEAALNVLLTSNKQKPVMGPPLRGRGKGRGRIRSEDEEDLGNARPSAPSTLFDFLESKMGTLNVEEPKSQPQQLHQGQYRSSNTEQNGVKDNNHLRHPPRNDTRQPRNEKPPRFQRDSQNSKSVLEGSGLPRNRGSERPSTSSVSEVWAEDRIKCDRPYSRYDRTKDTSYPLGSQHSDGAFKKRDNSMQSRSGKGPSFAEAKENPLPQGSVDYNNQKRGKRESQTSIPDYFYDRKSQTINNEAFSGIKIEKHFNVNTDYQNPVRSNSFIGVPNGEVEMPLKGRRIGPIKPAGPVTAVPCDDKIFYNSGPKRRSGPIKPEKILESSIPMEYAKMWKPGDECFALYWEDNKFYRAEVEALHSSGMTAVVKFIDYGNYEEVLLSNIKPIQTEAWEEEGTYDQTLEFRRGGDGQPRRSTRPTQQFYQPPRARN
Sequence of UniProt Q12788 (Q12788 whole entry, looked up): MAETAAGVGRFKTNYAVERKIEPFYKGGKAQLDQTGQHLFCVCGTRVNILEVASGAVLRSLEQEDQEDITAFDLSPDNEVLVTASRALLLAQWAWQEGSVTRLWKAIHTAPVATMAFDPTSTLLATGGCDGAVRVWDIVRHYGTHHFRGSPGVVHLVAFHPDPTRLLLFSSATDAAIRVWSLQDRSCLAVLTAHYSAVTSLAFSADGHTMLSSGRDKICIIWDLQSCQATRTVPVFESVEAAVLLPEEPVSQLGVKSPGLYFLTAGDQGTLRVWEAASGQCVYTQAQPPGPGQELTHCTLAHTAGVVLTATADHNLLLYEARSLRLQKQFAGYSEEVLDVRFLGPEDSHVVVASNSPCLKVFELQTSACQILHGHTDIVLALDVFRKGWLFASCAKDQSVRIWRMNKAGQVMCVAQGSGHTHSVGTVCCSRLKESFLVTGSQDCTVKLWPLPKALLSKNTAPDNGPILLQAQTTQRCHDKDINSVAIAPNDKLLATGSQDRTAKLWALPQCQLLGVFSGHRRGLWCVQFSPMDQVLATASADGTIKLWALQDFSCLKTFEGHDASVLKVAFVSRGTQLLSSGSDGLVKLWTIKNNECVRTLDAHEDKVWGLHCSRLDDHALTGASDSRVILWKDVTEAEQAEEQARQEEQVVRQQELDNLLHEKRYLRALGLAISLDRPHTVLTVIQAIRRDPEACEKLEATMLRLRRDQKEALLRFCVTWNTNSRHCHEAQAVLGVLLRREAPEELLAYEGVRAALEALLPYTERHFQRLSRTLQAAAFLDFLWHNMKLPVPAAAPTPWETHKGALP
Sequence of UniProt Q9NZ01 (Q9NZ01 whole entry, looked up): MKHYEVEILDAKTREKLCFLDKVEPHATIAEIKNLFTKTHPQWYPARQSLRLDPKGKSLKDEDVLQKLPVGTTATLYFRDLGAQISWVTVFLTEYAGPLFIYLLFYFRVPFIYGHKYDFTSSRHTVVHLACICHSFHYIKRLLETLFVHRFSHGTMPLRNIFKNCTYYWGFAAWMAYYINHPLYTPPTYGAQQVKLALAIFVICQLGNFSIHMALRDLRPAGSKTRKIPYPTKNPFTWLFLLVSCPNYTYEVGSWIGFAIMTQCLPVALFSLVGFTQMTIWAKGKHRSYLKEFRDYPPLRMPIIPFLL
Sequence of UniProt Q96F44 (Q96F44 whole entry, looked up): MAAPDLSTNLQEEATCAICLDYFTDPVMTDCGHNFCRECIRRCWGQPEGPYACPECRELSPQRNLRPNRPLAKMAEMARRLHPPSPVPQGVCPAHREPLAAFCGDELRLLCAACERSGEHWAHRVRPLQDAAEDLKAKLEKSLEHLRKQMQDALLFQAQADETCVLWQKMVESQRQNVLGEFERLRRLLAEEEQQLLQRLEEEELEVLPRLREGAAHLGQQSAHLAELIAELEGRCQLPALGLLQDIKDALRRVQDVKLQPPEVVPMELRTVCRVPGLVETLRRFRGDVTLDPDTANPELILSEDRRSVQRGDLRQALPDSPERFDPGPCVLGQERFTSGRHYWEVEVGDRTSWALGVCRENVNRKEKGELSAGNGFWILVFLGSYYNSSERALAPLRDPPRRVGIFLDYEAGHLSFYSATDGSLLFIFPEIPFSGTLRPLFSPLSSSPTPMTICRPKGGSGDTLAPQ
Sequence of UniProt O43493 (O43493 whole entry, looked up): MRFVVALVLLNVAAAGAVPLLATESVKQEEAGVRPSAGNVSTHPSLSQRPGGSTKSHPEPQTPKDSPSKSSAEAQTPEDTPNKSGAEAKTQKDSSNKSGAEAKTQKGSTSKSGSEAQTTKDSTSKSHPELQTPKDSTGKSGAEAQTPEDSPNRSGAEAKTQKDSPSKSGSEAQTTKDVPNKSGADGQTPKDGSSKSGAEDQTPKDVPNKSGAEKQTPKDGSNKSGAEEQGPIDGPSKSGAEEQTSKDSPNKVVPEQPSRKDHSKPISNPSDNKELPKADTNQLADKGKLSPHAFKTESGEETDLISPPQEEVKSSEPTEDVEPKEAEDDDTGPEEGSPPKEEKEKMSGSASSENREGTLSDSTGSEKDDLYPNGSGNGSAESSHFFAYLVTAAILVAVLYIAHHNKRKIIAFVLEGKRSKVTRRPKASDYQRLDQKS
Sequence of UniProt Q5T6F2 (Q5T6F2 whole entry, looked up): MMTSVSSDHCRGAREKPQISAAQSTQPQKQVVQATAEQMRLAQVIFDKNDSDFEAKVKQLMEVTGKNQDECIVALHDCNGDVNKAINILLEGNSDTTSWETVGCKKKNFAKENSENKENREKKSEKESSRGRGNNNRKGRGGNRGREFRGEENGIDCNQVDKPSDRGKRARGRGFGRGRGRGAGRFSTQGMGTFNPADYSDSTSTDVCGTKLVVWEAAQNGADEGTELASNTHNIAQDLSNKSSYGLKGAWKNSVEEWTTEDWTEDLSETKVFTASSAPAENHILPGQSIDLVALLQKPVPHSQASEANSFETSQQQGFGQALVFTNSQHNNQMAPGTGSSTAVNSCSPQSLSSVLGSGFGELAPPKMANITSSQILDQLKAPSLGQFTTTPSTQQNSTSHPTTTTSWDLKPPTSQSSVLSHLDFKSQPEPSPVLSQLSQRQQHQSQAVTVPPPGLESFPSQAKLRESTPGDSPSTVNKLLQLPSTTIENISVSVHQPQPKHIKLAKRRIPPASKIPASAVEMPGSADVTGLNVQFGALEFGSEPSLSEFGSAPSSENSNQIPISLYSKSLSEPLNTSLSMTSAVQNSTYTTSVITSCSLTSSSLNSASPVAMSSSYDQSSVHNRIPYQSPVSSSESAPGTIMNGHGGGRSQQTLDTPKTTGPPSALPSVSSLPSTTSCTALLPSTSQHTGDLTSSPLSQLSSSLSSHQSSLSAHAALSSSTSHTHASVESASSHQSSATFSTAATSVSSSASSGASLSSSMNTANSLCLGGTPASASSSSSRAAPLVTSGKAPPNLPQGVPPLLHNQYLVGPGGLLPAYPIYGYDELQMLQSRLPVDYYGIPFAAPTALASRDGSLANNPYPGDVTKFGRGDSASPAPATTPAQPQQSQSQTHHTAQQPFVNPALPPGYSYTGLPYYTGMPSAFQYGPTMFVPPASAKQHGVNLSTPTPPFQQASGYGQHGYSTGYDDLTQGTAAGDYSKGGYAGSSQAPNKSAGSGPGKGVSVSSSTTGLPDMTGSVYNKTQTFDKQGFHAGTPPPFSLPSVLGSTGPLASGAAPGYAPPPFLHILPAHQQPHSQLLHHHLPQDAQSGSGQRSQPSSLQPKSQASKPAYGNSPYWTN
Sequence of UniProt Q9UHD2 (Q9UHD2 whole entry, looked up): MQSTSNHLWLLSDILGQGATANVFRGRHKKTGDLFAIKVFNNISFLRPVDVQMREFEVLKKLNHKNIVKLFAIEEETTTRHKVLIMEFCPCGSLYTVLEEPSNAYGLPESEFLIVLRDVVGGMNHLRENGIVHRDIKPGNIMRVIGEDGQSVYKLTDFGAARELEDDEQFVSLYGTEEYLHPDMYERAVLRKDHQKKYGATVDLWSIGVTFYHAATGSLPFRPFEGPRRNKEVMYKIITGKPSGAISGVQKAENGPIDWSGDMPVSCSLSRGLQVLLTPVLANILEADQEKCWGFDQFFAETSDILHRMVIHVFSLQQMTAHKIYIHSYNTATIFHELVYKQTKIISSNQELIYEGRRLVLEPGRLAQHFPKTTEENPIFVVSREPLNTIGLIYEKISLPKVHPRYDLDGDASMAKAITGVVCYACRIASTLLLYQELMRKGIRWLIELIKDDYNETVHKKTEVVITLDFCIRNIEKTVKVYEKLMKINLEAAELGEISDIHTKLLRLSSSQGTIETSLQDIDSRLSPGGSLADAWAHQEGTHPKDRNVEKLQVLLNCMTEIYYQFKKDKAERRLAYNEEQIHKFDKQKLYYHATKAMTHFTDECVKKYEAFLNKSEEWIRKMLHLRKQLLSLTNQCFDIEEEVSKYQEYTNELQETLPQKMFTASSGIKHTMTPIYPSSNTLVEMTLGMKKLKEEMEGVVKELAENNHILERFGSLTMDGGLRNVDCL
Sequence of UniProt Q9P0S9 (Q9P0S9 whole entry, looked up): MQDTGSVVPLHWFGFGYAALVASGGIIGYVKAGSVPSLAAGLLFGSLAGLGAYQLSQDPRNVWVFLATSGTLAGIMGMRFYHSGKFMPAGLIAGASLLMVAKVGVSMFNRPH
Sequence of UniProt P67936 (P67936 whole entry, looked up): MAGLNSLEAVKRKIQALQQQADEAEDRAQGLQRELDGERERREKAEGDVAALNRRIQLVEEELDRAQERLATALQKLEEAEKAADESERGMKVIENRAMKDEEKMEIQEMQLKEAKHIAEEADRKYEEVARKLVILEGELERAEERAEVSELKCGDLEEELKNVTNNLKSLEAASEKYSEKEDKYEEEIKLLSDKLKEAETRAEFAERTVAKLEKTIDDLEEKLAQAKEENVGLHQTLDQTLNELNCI

**Q.** How did the log2 fold change turn out when UBXN2B (UniProt Q14CS0) was run?
**A.** The log2 fold change was -0.045.

**Q.** With TRAF2 isoform 2 (UniProt Q12933) as the target, how does the log2 fold change read?
**A.** The log2 fold change was 0.013.

**Q.** For TMOD1 (UniProt P28289), which log2 fold change is on record?
**A.** The log2 fold change was 0.018.

**Q.** For TPD52L2 isoform 7 (UniProt O43399), which log2 fold change is on record?
**A.** Its log2 fold change is 0.015.

**Q.** With TMEM199 (UniProt Q8N511) as the target, how does the log2 fold change read?
**A.** The log2 fold change was 0.032.

**Q.** Which log2 fold change does the source give for TBCE (UniProt Q15813) here?
**A.** Its log2 fold change is 0.004.

**Q.** Which log2 fold change does the source give for TDRD3 isoform 3 (UniProt Q9H7E2) here?
**A.** The log2 fold change was 0.086.

**Q.** TRIM33 (UniProt H0Y612) was tested. Which log2 fold change did it give?
**A.** Its log2 fold change is -0.126.

**Q.** Which log2 fold change does the source give for TGOLN2 isoform 7 (UniProt O43493) here?
**A.** Its log2 fold change is 0.022.

**Q.** For TBL3 (UniProt Q12788), which log2 fold change is on record?
**A.** Its log2 fold change is 0.037.

**Q.** Which log2 fold change does the source give for TECR (UniProt Q9NZ01) here?
**A.** The log2 fold change was 0.019.

**Q.** With TTK (UniProt P33981) as the target, how does the log2 fold change read?
**A.** The log2 fold change was -0.034.

**Q.** For TBL2 (UniProt Q9Y4P3), which log2 fold change is on record?
**A.** Its log2 fold change is 0.061.

**Q.** With TPP2 (UniProt P29144) as the target, how does the log2 fold change read?
**A.** The log2 fold change was 0.001.

**Q.** UBAP2 (UniProt Q5T6F2) was tested. Which log2 fold change did it give?
**A.** The log2 fold change was 0.01.

**Q.** TMEM14C (UniProt Q9P0S9) was tested. Which log2 fold change did it give?
**A.** The log2 fold change was -0.011.

**Q.** Which log2 fold change does the source give for TPM4 (UniProt P67936) here?
**A.** The log2 fold change was 0.058.

**Q.** TBK1 (UniProt Q9UHD2) was tested. Which log2 fold change did it give?
**A.** Its log2 fold change is 0.006.

**Q.** Which log2 fold change does the source give for TMPO (UniProt P42166) here?
**A.** The log2 fold change was -0.097.

**Q.** With TFPI (UniProt P10646) as the target, how does the log2 fold change read?
**A.** Its log2 fold change is 0.089.

**Q.** How did the log2 fold change turn out when TRIM11 (UniProt Q96F44) was run?
**A.** Its log2 fold change is -0.002.

**Q.** For TRIM25 (UniProt Q14258), which log2 fold change is on record?
**A.** Its log2 fold change is -0.004.

**Q.** Which log2 fold change does the source give for TRAPPC12 (UniProt Q8WVT3) here?
**A.** Its log2 fold change is -0.047.
